Assay results as given in PubChem BioAssay AID1626 (SRMLSC, 2009).
About 2,000 (0.91%) of roughly 220,000 compounds were called active. Not shown: some 2% with an inconclusive outcome. Cut-off read from the data, not from the text of the source: inconclusive = inhibition above about 80% without an active follow-up result; inactive = below that; test concentration not stated here. The list is a sample of the results. Potency and affinity values are given separately.

experiment: M. tuberculosis H37Rv growth inhibitors, H37Rv strain (AID 1626); conditions: active compounds read high, concentration not given here;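 note: bacteria incubated seven days before Alamar blue readout; 0% = bacteria only wells and 100% = bacteria with antibiotic wells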

SMILES	inhibition
Cn1c(CN2CCOCC2)nnc1SCC(N)=O	7.64% (inactive)
O=C(NCCSCc1c(F)cccc1Cl)c1ccc(CN2CCOCC2)cc1	0.75% (inactive)
CC1CCN(S(=O)(=O)N2CCC(C(=O)O)CC2)CC1	-4.2% (inactive)
C=CCNC(=O)NC(=O)CSc1nnc(C(F)(F)F)n1C	-4.51% (inactive)
CCCc1cc(=O)oc2cc(OCC(=O)OC)cc(OCC(=O)OC)c12	6.75% (inactive)
CCCCCCc1ccc(OCC(=O)O)cc1OCC(=O)O	-14.7% (inactive)
Cn1c2ccc(F)cc2c2ncn(CC3CCCO3)c(=O)c21 (stereo not given)	-14% (inactive)
CCCCn1c(=O)c(C(=O)NCc2ccncc2)c(O)c2ccccc21	-0.26% (inactive)
CC(C)Cn1c(=O)c(C(=O)Nc2cnccn2)c(O)c2ccccc21	-13.3% (inactive)
CCCn1c(=O)c(C(=O)NCc2cccnc2)c(O)c2ccccc21	-5.34% (inactive)
CCCCCn1c(=O)c(C(=O)NCc2ccncc2)c(O)c2ccccc21	41.4% (inactive)
O=C(/C=C/c1ccco1)NC(=S)Nc1ccccn1	2.96% (inactive)
COc1ccc(S(=O)(=O)N(C)C2CCN(C)CC2)cc1	-0.56% (inactive)
CC(=O)c1ccc(C(=O)N2CCC(CO)(Cc3cccc(C(F)(F)F)c3)CC2)cc1	-0.21% (inactive)
CC1=C(C(=O)NC2CCC(C)CC2)C2(CCC(C)CC2)OC1=O (stereo not given)	3.77% (inactive)
CCc1ccc(/C=C/C(=O)c2ccc(S(=O)(=O)N(C)C)cc2)cc1	6.7% (inactive)
O=C(c1ccccc1)C1C(=O)c2ccccc2C1=O	-2.43% (inactive)
CCc1ccc(/C=C/C(=O)c2c(C)cc(C)[nH]c2=O)cc1	8.7% (inactive)
Cc1ccc(C(=O)C2C(=O)c3ccccc3C2=O)cc1	39.5% (inactive)
Cc1ccc(/C=C/C(=O)c2ccccc2O)cc1	11.9% (inactive)
COC(=O)C1C(=O)C(C(=O)/C=C/c2ccccc2)C(=O)CC1(C)C (stereo not given)	-2.58% (inactive)
CNc1nc(-c2ccc3c(c2)CCN3C(=O)c2ccccc2F)cs1	0.06% (inactive)

SMILES	inhibition
CC(C)(C)NC(=O)CN(C(=O)CSc1nnc(COc2ccccc2)o1)c1cccc(F)c1	4.71% (inactive)
CC(C)OP(=O)(OC(C)C)C(NCc1ccccc1)c1ccccc1 (stereo not given)	4.8% (inactive)
COC(=O)c1c(-c2ccccc2)noc1C	-2.56% (inactive)
COc1ccc(/C=N/NC(=O)Nc2nonc2N)cc1	-4.3% (inactive)
OCCCNCc1cccc2ccccc12	3.9% (inactive)
O=C(Nc1ccccc1Cl)c1csc(-c2cccnc2)n1	2.6% (inactive)
Cc1[nH]c(C)c2c(=O)n(-c3ccccc3)ncc12	3.67% (inactive)
CCSc1cc(N2CCCC2)nc(-c2ccc(C)cc2)n1	3.04% (inactive)
CCCSc1cc(N2CCCC2)nc(-c2ccccc2)n1	6.61% (inactive)
CC(C)(CC(=O)O)CC(=O)NNc1ncccc1C#N	9.47% (inactive)
CCOc1ccc(/C=N/N(C)c2ccccc2)cc1OC	33.5% (inactive)
Cc1ccc(NC(=O)C2CCCCC2C(=O)O)cc1C (stereo not given)	1.55% (inactive)
O=C(O)C1CCCCC1C(=O)Nc1ccc(F)c(F)c1 (stereo not given)	0.5% (inactive)
COc1cc(/C=N/NC(N)=O)ccc1OCC(=O)N1C(C)CCCC1C (stereo not given)	-1.38% (inactive)
Cc1sc(N)c(C(=O)c2ccccc2)c1C	-10.3% (inactive)
CN(C)/C=N/c1ncc(C(=O)c2ccccc2)s1	-11.7% (inactive)
O=C(c1ccccc1)c1cc2ccccc2o1	1.99% (inactive)
Nc1nc(Nc2ccccc2)sc1C(=O)c1ccccc1	36.1% (inactive)
COC(=O)CCCC1=CC2=C(c3ccccc3)C(=O)C(C)(OC(=O)C3CCCC3)C(=O)C2=CN1CCc1c[nH]c2ccccc12 (stereo not given)	0.18% (inactive)
COc1ccc(-n2c(C)cc(C(=O)Cn3nnc4ccccc4c3=O)c2C)cc1	-8.34% (inactive)
Cc1ccc(CN(c2ccc(C(=O)N3CCc4ccccc4C3)cc2)S(C)(=O)=O)cc1	6.8% (inactive)
N#Cc1ccccc1Cn1cc(C(=O)c2cccs2)c2ccccc21	7.78% (inactive)

SMILES	inhibition
Nc1nc(Nc2cccc(F)c2)nc(NCCO)c1[N+](=O)[O-]	7.19% (inactive)
CC1CCC(C(C)C)C(OC(=O)COC(=O)c2ccccc2N)C1 (stereo not given)	6.07% (inactive)
CC1CCC(C(C)C)C(OC(=O)Cn2nnc3c(cnn3-c3ccccc3)c2=O)C1 (stereo not given)	1.77% (inactive)
CC1CCC(C(C)C)C(OC(=O)COC(=O)c2ccc(N)cc2)C1 (stereo not given)	68.7% (inactive)
CC1CCC(C(C)C)C(OC(=O)CSc2nccc(=O)[nH]2)C1 (stereo not given)	-8.76% (inactive)
CC1CCC(C(C)C)C(OC(=O)COC(=O)c2ccc(=O)[nH]c2)C1 (stereo not given)	-0.66% (inactive)
CC1CCC(C(C)C)C(OC(=O)COC(=O)c2cccn2C)C1 (stereo not given)	-6.06% (inactive)
CCOc1ccc(CCNC(=O)Cn2cccc2C(=O)c2ccccc2C)cc1OCC	4.18% (inactive)
Cc1c(-c2n[nH]c(=S)n2-c2ccc(Br)cc2)nnn1-c1ccc(Cl)cc1	4.27% (inactive)
CCOC(CNc1c([N+](=O)[O-])c(=O)n(C)c(=O)n1C)OCC	3.27% (inactive)
Cc1ccccc1NC(=O)OCc1cccnc1Sc1ccc(Cl)cc1	0.86% (inactive)
Cn1c(SCC(=O)O)nc2ccccc2c1=O	3.07% (inactive)
CN1C(=O)C(=Cc2ccc(Sc3ccccc3)o2)C(=O)N(C)C1=O	41% (inactive)
Cc1ccc(Sc2ccc(/C=C3/C(=O)NN(c4ccccc4)C3=O)o2)cc1	75.7% (inactive)
CCCCc1nnc(NC(=O)CN2C(=O)c3ccccc3C2=O)s1	0.96% (inactive)
CCOC(=O)COc1ccc(S(=O)(=O)N2CCN(c3ccc(F)cc3)CC2)cc1	8.22% (inactive)
CN1CCN(C(=O)/C(=C\c2cccc([N+](=O)[O-])c2)NC(=O)c2cccs2)CC1	-3.33% (inactive)
COc1ccc(CN(C(=O)c2ccc3c(c2)OCCO3)C(C(=O)NC2CCCCC2)c2ccc3ncccc3c2)cc1 (stereo not given)	67.9% (inactive)
O=C(NC1CCCCC1)C(c1ccc2ncccc2c1)N(Cc1ccco1)C(=O)c1ccc2c(c1)OCCO2 (stereo not given)	13.5% (inactive)
O=C(NC1CCCCC1)C(c1ccc2ncccc2c1)N(Cc1ccccc1)C(=O)c1cccs1 (stereo not given)	40.5% (inactive)
O=C(NC1CCCCC1)C(c1ccc2ncccc2c1)N(Cc1ccc2c(c1)OCO2)C(=O)c1cccs1 (stereo not given)	8.94% (inactive)
